KB-3-1 cytotox – kills parental KB-3-1 adenocarcinoma cells | KB-3-1 viability, CellTiter-Glo ATP luminescence, 72 h | Potency, µM (highest dose often 46.1 µM), usual class: cytotoxic | 400,000 tested, 1.4% active | AID 1347075; also: nearly all actives have a fitted effect of over 60% in size
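KB-3-1 parental drug-naive adenocarcinoma cells in DMEM/10% FBS, incubated 72 h at 37 C with pin-transferred compounds across a concentration series. Viability by CellTiter-Glo luminescence; concentration-response curves fitted after normalization.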
HT1080-NT tox – kills 2HG-producing HT-1080-NT fibrosarcoma cells | HT-1080-NT fibrosarcoma viability, CellTiter-Glo ATP luminescence, 48 h | Potency, µM (top dose mostly 46.1 µM), without a hit: at the highest dose activity, negative = less viability, actives largely listed as cytotoxic | 360,000 tested, 1.6% active | AID 686970;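 also: NT is the 2HG producing partner of a matched IDH1 knockdown line; 0% = DMSO-treated cells and -100% = media-only wells without cells; nearly all actives have a fitted effect of over 55% in size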
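Viability of the 2HG-overproducing fibrosarcoma line after 48 hours of compound exposure at 37 degrees C was determined by luminescence with CellTiter-Glo, and concentration-effect curves were then fitted and categorized.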
HT1080 IDH1KD tx – toxicity to HT-1080 IDH1 knockdown cells (counter line) | HT-1080 IDH1 knockdown viability, ATP luminescence, 48 h | Potency, µM (series often up to 46.1 µM), inactives show at the highest dose activity, negative = toxicity, hits mostly cytotoxic | 360,000 tested, 2% active | AID 686971;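 also: 0% = DMSO wells and -100% = cell-free medium wells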
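% activity derives from luminescence (CellTiter-Glo), normalised to DMSO and no-cell wells. HT-1080-IDH1KD cells, 750/well, had 48 h compound exposure at 37 °C.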
KB-V1 MDR tox – KB-V1 MDR subline cytotoxicity. KB-V1 MDR cells viability, CellTiter-Glo, 72 h. Potency, µM (doses to about 46.1 µM), hits mostly cytotoxic. 400,000 tested, 3.4% active. AID 1347076; also: nearly all actives have a fitted effect of over 60% in size
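KB-V1 cells (P-gp-expressing MDR subline of KB-3-1) in phenol-red-free DMEM with 10% FBS were exposed to library compounds over a concentration series for 72 h at 37 degrees C. Viability read by CellTiter-Glo luminescence; concentration-effect curves fitted after normalization.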
* marks the source's active call; other numbers are inactive results; i = inactive; ? = inconclusive; nt = no result shown; [ ] = dose if it differs, or a comment. An excerpt weighted towards active compounds, which were near 5.7% of everything screened. Calls follow the shape of the dose curve; as a rule, active = well fitted curve in the direction sought with a large enough effect; inconclusive = small, poorly fitted or top-dose-only effect, or another doubt; inactive = no such curve, though single readings can be large; an effect the other way counts as inactive or inconclusive. Unless noted, % is scaled to controls: 0 for no effect and ±100 for the full control effect; potency is read from the fitted curve at half-maximal effect.

SMILES	KB-3-1 cytotox	HT1080-NT tox	HT1080 IDH1KD tx	KB-V1 MDR tox
CN1OC[C@@H]2CN[C@H](c3ccc(Br)cc3)C[C@@H]21	i	6%	-1%	i
CCCOc1ccc(C2SCC(=O)Nc3c2c(C)nn3-c2cccc(C)c2)cc1OC (stereo not given)	?	nt	nt	i
O=C1c2cccc(N3CCNCC3)c2C2CCCCN12 (stereo not given)	i	4%	15%	i
O=C1NC(=S)SC1=Cc1ccc(N(CCCl)CCCl)cc1	i	-21%	-5%	i
COc1cc2nc(N3CCN(C(=O)[C@H]4COc5ccccc5O4)CC3)nc(N)c2cc1OC	i	-13%	-11%	i
COC1CC(C)C(OC)c2cc(O)cc(c2O)NC(=O)C(C)=CC=CC(C)C(OC(N)=O)C(C)=CC(C)C1OC (stereo not given)	i	-21%	23µM*	i
O=S1(=O)N(CCN2CC=C(c3c[nH]c4cc(F)ccc34)CC2)c2cccc3c2N1CCC3	?	13µM*	16µM*	?
Cc1ccccc1NC(=O)Cc1nc(COC(=O)Cc2ccccc2)cs1	i	-10%[9.24 µM]	-8%	?
N#Cc1cccc(NC(=O)c2sc3nc4c(cc3c2N)N2CCC4CC2)c1	i	nt	nt	i
CN(C(=O)Oc1cccc2ccccc12)C1C=CCC1 (stereo not given)	i	-17%	0%	i
CN1[C@@H]2CC[C@H]1CC(OC1c3ccccc3CCc3ccccc31)C2 (stereo not given in full)	i	16µM*	26µM*	?
O=C(CSC1c2ccccc2-c2ccccc21)N/N=C/c1ccccc1O	?	4.5µM*	?	5.2µM*
COC(=O)C1=C(c2cccc(OCc3ccccc3)c2)C[C@@H]2CC[C@H]1N2C(=O)NC1CCN(Cc2ccccc2)CC1	?	23µM*	?	i
Cc1ccccc1C(O)(Cc1ccccc1)C1CN2CCC1CC2 (stereo not given)	10µM*	?	?	?
O=C(Nc1ccc(C(F)(F)F)cc1)c1cccn(Cc2ccc3c(c2)OC(F)(F)O3)c1=O	8.2µM*	-13%	-4%	2.9µM*
CCSc1nnc(NC(=O)c2cccn(Cc3ccc(Cl)cc3)c2=O)s1	i	nt	nt	i
Clc1ccccc1CNCCc1c[nH]c2ccccc12	i	5%	4%	i
O=C(NCc1cccnc1)c1ccc(COc2ccc3c(c2)CCC3)o1	i	?	?	18µM*
CCN(CC)CCCOC(=O)C(OC(C)C)(c1ccccc1)c1ccccc1	?	?	?	8.2µM*
CCOc1ccc(-c2c(C)n(-c3ccc(OCC)cc3)c3[n+]2CCCCC3)cc1	1.6µM*	15µM*	?	i
CC(C)N(CCC(=O)c1ccc2ccccc2c1)Cc1ccccc1	?	4.1µM*	15µM*	i
C[C@]12CCC3C(CC[C@H]4C[C@@H](O)CC[C@]34C)C1C/C(=N/O)[C@@H]2O (stereo not given in full)	i	-12%	0%	i
COC(=O)C1=C(c2cc3ccccc3s2)C[C@@H]2CC[C@H]1N2C(=O)NCc1ccc(C(F)(F)F)cc1	?	?	?	18µM*
COc1ccc2c(c1OC)C(=O)OC2C1c2cc3c(cc2CCN1C)OCO3 (stereo not given)	i	6%	1%	?
O=C(Nc1ccc2c(c1)OCO2)c1cccn(Cc2cccc([N+](=O)[O-])c2)c1=O	i	nt	nt	i
SMILES	KB-3-1 cytotox	HT1080-NT tox	HT1080 IDH1KD tx	KB-V1 MDR tox
O=C(CN1CCCCC1)c1cccc(Br)c1	i	2%	2%	i
O=C(Nc1ccc2oc(-c3ccccc3F)nc2c1)c1ccc2c(c1)OCCO2	i	13µM*	?	18µM*
CN1C2CCC1/C(=C/c1ccccn1)C(=O)/C2=C\c1ccccn1	0.92µM*	1.2µM*	0.82µM*	?
C=CCn1c(O)c(C(C)=NCc2cccnc2)c(=O)[nH]c1=O	i	-1%	-7%	i
CNCCCc1ccccc1	23µM*	-7%	-14%	i
CC12CCC(=O)C=C1CCC1C2CCC2(C)C(O)CCC12 (stereo not given)	?	5%	-3%	4.1µM*
CC(=O)Nc1cc(-c2cccc(C(=O)N(C)C)c2)cn2c(-c3cccc(C(F)(F)F)c3)cnc12	i	?	-29%	i
ClCCN(CCCl)c1ccc(-n2cnc3c(Cl)ncnc32)cc1	?	?	23µM*	i
COc1ccc(CN2Cc3cnnn3-c3ccccc3C2C#N)cc1 (stereo not given)	i	8.2µM*	6.5µM*	?
CCCCCCCCCCCCCCCC[N+](C)(C)C	?	12µM*	?	i
COc1cc(C2C(C#N)=C(N)OC3=C2C(=O)CC(C)(C)C3)ccc1OC(=O)N1CCOCC1 (stereo not given)	i	11%	?	i
COc1ccc(CC(N)c2csc(NC(=O)Nc3ccccc3Oc3ccccc3)n2)cc1 (stereo not given)	i	15µM*	?	i
NC(Cc1ccc(Cl)cc1)c1csc(Nc2cnccn2)n1 (stereo not given)	i	?	?	i
S=C(NCCc1ccccc1)N1Cc2cc(N3CCCCC3)ccc2-n2nncc2C1	i	-4%	-7%	?
Cc1ccc(-c2nc(CN3C(=O)CN=C(c4ccccc4)c4ccccc43)c(C)o2)cc1	i	nt	nt	i
COc1ccc(C(c2ccc(OC)cc2)C(Cl)(Cl)Cl)cc1	?	-58%	-31%	i
CCCCN=C[C@]12CCC(O)CC1(O)CCC1[C@@H]2CC[C@]2(C)[C@H](C3C=CC(=O)O3)CCC12O (stereo not given in full)	0.23µM*	1.8µM*	1.5µM*	0.52µM*
C=CCNC(=S)N1Cc2cc(Br)ccc2-n2nncc2C1	i	-1%	0%	i
c1ccc2nc(N3CCNCC3)ccc2c1	i	?	-1%	?
CCOC(=O)CC(SP1(=S)OCC2(CC=CCC2)CO1)C(=O)OCC (stereo not given)	nt	0%	-11%	nt
O=C(CCl)c1ccc(O)c(O)c1	i	nt	nt	i
CC(C)Sc1nnc([C@@H](N)Cc2c[nH]c3ccccc23)o1	i	-6%	-1%	18µM*
c1ccc2[nH]c(CCN3CCCCC3)nc2c1	i	2%	0%	i
CCOC(=O)c1sc(/N=C/c2c(O)n(-c3cccc(C)c3)c(=O)[nH]c2=O)c(C#N)c1C	i	20%	8%	21µM*

Screening data as filed in PubChem.
